Assay outcomes as filed in PubChem.
ELG1 genotoxic: genotoxicity induction in ELG1-luciferase HEK293T cells | actives 1.3% (n = 330,000) | HEK293T ELG1-luciferase reporter, luminescence, 16 h | Potency, µM (highest dose often 46 µM), inactives show at the highest dose activity change, positive = activation, actives largely listed as activators; also: % of control where 0% means no effect; nearly all actives have a fitted effect of over 60% in size
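HEK293T cells expressing luciferase-tagged ELG1 were treated with compound or DMSO for 16 hr at 37°C. Luciferase activity was then read after 30 min with ONE-Glo at room temperature; rising signal flags genetic stress.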
Rab9 promoter act: activators of Rab9 promoter; Potency, µM (top dose mostly 9.22 µM), for the others: at the top dose activation, negative = inhibition, actives largely listed as activators; Huh7 Rab9 promoter-luciferase reporter, luminescence, 24 h; actives 2.8% (n = 320,000); also: % of control where 0% means no effect; nearly all actives have a fitted effect of over 60% in size
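Cells were plated at 1500 per well in reduced-serum medium with 10% FBS and left 2 h. Compound in DMSO was then added for 24 h at 37 °C. Reporter signal was read by luminescence after 10 min with luciferase detection reagent.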
ELG1 DNA repair: blocks ELG1-dependent DNA repair in HEK293T cells. HEK293T ELG1-luciferase reporter, luminescence, 16 h; DNA damage induced by 5-fluorouridine. Potency, µM (titrated, usually from 46.1 µM), without a hit: at the highest dose activity change, negative = inhibition, hits mostly inhibitors. actives 2.3% (n = 330,000); also: % is scaled to controls: 0 for no effect and ±100 for the full control effect; nearly all actives have a fitted effect of over 55% in size
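DMSO vehicle served as the neutral condition. Each well held 2,000 cells given 5-fluorouridine plus compound; after 16 hr at 37 °C/5% CO2, ONE-Glo was added and luciferase measured 30 min later.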
SMN2 splice enh: enhancers of SMN2 splice variant expression; actives 2.8% (n = 210,000); AID 1458; HEK293 SMN2-luciferase splicing reporter, luminescence, 30-36 h; Potency, µM (series often up to 46.1 µM), inactives show at the top dose activity change, positive = activation, actives largely listed as activators; also: % of control where 0% means no effect; nearly all actives have a fitted effect of over 55% in size
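HEK293 cells carry an SMN2 minigene-luciferase reporter in which exon 7 inclusion puts luciferase in frame. Cells were seeded at 2000 cells/well, attached for 10-12 hours, then exposed to compounds for 30-36 hours at 37C before ONE-Glo luminescence.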
NPC1 prom act: activators of NPC1 promoter; Potency, µM (doses to about 9.22 µM), for inactives: top-dose activation, hits mostly activators; actives 2.4% (n = 320,000); Huh7 NPC1 promoter luciferase reporter, 24 h; AID 485313; also: % of control where 0% means no effect; nearly all actives have a fitted effect of over 60% in size
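Quantitative HTS used a cell-based reporter: Huh7 cells stably bearing the NPC1 promoter upstream of luciferase were treated with compounds for 24 h, and promoter activation was read as luminescence.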
FLuc counter: counter-screen for miR-21 project: firefly luciferase inhibitors or activators | P08659 | purified FLuc, Km substrates, luminescence inhibition | Potency, µM (highest dose often 57.5 µM), for the others: top-dose activity change, negative = inhibition, hits mostly inhibitors | actives 6.9% (n = 360,000);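 also: plate controls were vehicle for no effect and reference inhibitor for full effect; nearly all actives have a fitted effect of over 55% in size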
Target sequence (P08659 whole entry, looked up): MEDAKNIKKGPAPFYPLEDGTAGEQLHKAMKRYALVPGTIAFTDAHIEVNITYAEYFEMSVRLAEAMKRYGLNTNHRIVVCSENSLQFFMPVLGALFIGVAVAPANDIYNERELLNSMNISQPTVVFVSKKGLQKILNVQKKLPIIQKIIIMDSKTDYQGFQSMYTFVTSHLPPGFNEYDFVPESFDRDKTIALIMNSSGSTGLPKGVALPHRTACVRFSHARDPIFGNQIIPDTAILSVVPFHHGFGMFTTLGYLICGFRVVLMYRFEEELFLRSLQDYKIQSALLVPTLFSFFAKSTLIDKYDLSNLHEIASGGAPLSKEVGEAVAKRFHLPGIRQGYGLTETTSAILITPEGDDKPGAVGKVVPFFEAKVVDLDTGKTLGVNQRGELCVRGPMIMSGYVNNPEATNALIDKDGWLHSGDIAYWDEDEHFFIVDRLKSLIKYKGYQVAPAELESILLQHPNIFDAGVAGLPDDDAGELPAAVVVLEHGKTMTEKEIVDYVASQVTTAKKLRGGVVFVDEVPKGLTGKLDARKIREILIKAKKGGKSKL
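Purified P. pyralis luciferase, 10 nM final, with Km-level 10 uM D-luciferin and 10 uM ATP in 50 mM Tris acetate pH 7.5, 10 mM Mg acetate, 0.01% Tween-20, 0.05% BSA; 6-point qHTS titration about 60 µM downward; luminescence read.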
Active calls of the source: *; ? = inconclusive; nt = no result shown; [ ] = dose if it differs, or a comment. Hits are enriched below; roughly 9.2% of the tested compounds scored in any of these assays. Calls follow the shape of the dose curve; as a rule, active = well fitted curve in the direction sought with a large enough effect; inconclusive = small, poorly fitted or top-dose-only effect, or another doubt; inactive = no such curve, though single readings can be large; an effect the other way counts as inactive or inconclusive. Potency is read from the fitted curve at half-maximal effect.

SMILES | ELG1 genotoxic | Rab9 promoter act | ELG1 DNA repair | SMN2 splice enh | NPC1 prom act | FLuc counter
O=C(c1cc(COc2ccccc2)on1)N1CCCC(OCc2cccnc2)C1 (stereo not given) | -6% | 0% | -3% | nt | -4% | 3%
O=C(CCCOc1ccc(Cl)cc1)Nc1cccc(C(=O)O)c1 | 5% | 3% | ? | nt | -1% | 17µM*
CCOC(=O)C1=CN(Cc2ccco2)S(=O)(=O)NC1c1ccc(Br)cc1F (stereo not given) | 6% | nt | 1% | nt | nt | nt
CCOC(=O)C/C(=N\Nc1ncnc2ccccc12)c1ccccc1 | 5% | ? | 7% | nt | 17% | ?
O=C(O)c1ccccc1NS(=O)(=O)c1cccc(-n2sc3ccccc3c2=O)c1 | -8% | 0% | 15% | nt | 1% | 11µM*
COc1cccc(N2CCN(c3ncnc4c3cnn4-c3ccc(C)cc3C)CC2)c1 | -15% | 0% | 3.3µM* | -90% | -19% | -18%
O=C(Nc1cccc(-c2ccc(N3CCOCC3)nn2)c1)c1ccc(Cl)cc1 | ? | ? | ? | nt | ? | 2.1µM*
Cc1ccc2nc(-c3cccc(NC(=O)c4cccc5ccccc45)c3)oc2c1 | nt | nt | nt | -9% | nt | 2.1µM*
Cn1cccc1C(=O)NCCc1ccccc1 | 2.3µM* | 0.5µM* | ? | nt | 0.4µM* | 4.8µM*
CCCNC(=O)CN1C(=O)COc2ccc(S(=O)(=O)N3CCCC3)cc21 | nt | nt | nt | -1% | nt | 0%
O=C(OC1CCc2ccccc2C1=O)c1ccccc1O (stereo not given) | -32% | -5% | -3% | 5% | -4% | 12µM*
O=C(c1ccco1)N1N=C(c2cccs2)CC1c1ccc(F)cc1 (stereo not given) | -1% | -3% | 0% | -9% | 7% | -3%
CCOc1ccc2nc(N3CCCC(C(=O)NCc4ccc(OC)cc4)C3)sc2c1 (stereo not given) | nt | nt | nt | 13µM* | nt | 2.4µM*
CC(=O)Nc1nc(-c2ccccc2)nc(-c2ccccc2OC(C)=O)n1 | 4% | 8% | 21µM* | 4% | 13% | -13%
COc1cc2ccccc2cc1C(=O)Nc1ccccc1N1CCN(S(C)(=O)=O)CC1 | nt | nt | nt | -7% | nt | 0%
O=C(/C=C/c1cccc2ccccc12)N1CCOCC1 | ? | ? | ? | nt | ? | 15µM*
CC(O)CNc1cnccn1 (stereo not given) | 21% | 3% | 16% | -27% | -2% | 0%
CCCCn1c(N)c(N(CC(C)C)C(=O)c2cc(S(=O)(=O)N3CCOCC3)ccc2Cl)c(=O)[nH]c1=O | 12% | 2% | 26% | nt | -2% | 1%
Cc1ccc(-c2noc(CN3C(C)CCCC3C)n2)cc1 (stereo not given) | 21µM* | 1% | 22% | -6% | 5% | ?
OCCC1CN(Cc2cc(F)ccc2F)CCN1CCCc1ccccc1 (stereo not given) | -7% | 0% | -8% | nt | -2% | -2%
Nc1nc(-c2ccc(Br)cc2)cs1 | ? | ? | ? | ? | ? | 19µM*
Cc1cc(C(=O)Nc2ccc3c(c2)OCCO3)ccc1[N+](=O)[O-] | 0.52µM* | ? | ? | nt | 0.71µM* | 0.76µM*
Cc1cccc(C(=O)N[C@H](C(=O)Nc2nc3ccccc3[nH]2)C(C)C)c1 | ? | -19% | ? | -28% | -17% | -1%
NC(=O)CCn1c2ccccc2c2ccccc21 | -4% | -18% | -14% | -2% | -1% | -3%
FC(F)(F)c1cnc(COc2cc(Cl)cc(Cl)c2)c(Cl)c1 | -3% | -2% | ? | nt | 3% | 1%
SMILES | ELG1 genotoxic | Rab9 promoter act | ELG1 DNA repair | SMN2 splice enh | NPC1 prom act | FLuc counter
O=C(O)CN1C(=O)/C(=C\c2ccc(OC(=O)c3ccco3)cc2)SC1=S | -2% | -6% | -1% | nt | 3% | 7.6µM*
CC(=O)Nc1ccc(-c2csc(NCc3ccco3)n2)cc1 | ? | 2µM* | ? | 13µM* | 2.5µM* | 7.6µM*
CCOC(=O)CSc1nc2c(sc(=S)n2-c2ccccc2)c(=O)[nH]1 | -1% | -6% | -3% | -13% | -4% | 1%
O=C(Nc1ccc(Cl)cc1)c1cccc(NC2=NC3CS(=O)(=O)CC3S2)c1 (stereo not given) | 5% | -1% | 2% | nt | 2% | ?
Cc1c(O)cc2c(c1O)C(=O)CC(c1ccccc1)O2 (stereo not given) | 3% | -2% | 4% | nt | 1% | -19%
CC(=O)Nc1cccc(NC(=O)C(C)N2c3cccc4cccc(c34)S2(=O)=O)c1 (stereo not given) | 9% | 3% | -9% | nt | 3% | 5%
CCc1ccc(NC(=O)c2[nH]c(C)c(C(C)=O)c2C)cc1 | ? | 1.6µM* | ? | nt | 1.6µM* | 12µM*
Cc1cc(C)c(C(N)=O)c(SCC(=O)c2cc(C)n(-c3cc(C)on3)c2C)n1 | -5% | nt | ? | nt | nt | nt
CCCN(CC(=O)Nc1ccccc1OC)C(=O)c1ccncc1 | -1% | 0% | -4% | nt | -2% | 2%
COc1cccc(NC(=O)CN(C)C(=O)CNC(=O)c2ccc(Oc3ccccc3)cc2)c1 | 6% | ? | ? | nt | 27% | 6µM*
COc1ccc(/C(N)=N/OC(=O)CSc2ccc(C)cc2)cc1 | 11% | -1% | -6% | -18% | -2% | ?
N#CCCNS(=O)(=O)c1ccc(C(=O)OCCCOC(=O)c2ccc(S(=O)(=O)NCCC#N)cc2)cc1 | -12% | 11% | -2% | nt | 16% | 1.2µM*
CCOC(=O)c1sc(NC(=O)CSc2nc3cccnc3n2C)nc1C | -7% | 3% | ? | nt | 1% | -1%
Cc1ccc(-c2nc3ccc([N+](=O)[O-])cc3[nH]2)cc1 | ? | 1.6µM* | ? | 1.3µM* | 1.6µM* | 0.85µM*
CC(=O)c1ccc(NC(=O)COC(=O)Cn2cnc3ccccc32)cc1 | 3% | nt | ? | nt | nt | nt
COc1ccc(C2/C=C\CN(S(=O)(=O)c3ccc(C)cc3)CC(=O)N2Cc2cccc(F)c2)cc1 (stereo not given) | -2% | nt | 21µM* | nt | nt | nt
O=C(O)c1ccc(NC2=C/C(=N/S(=O)(=O)c3ccccc3)c3ccccc3C2=O)cc1 | -16% | -39% | 4.6µM* | -103% | -40% | 15µM*
Cc1ccc(S(=O)(=O)N2CCOCC2)cc1NC(=O)COc1cccc(Oc2ccccc2)c1 | -29% | 5% | ? | nt | 1% | -3%
COc1ccc(NC(=O)CSc2nc(N)c3cc4c(nc3n2)CCCC4)c(OC)c1 | 4% | 2% | ? | 9% | 15% | 12µM*
CCOc1ccc(-c2nc(-c3ccc(OC)cc3)no2)cc1OCC | -1% | 1% | 2% | -30% | -1% | -3%
Cc1ccccc1OCC(=O)NCC(c1ccc(Cl)cc1)N1CCOCC1 (stereo not given) | nt | nt | nt | nt | nt | -3%
COc1ccc2nccnc2c1[N+](=O)[O-] | 0% | -5% | -4% | nt | -2% | 0%
CCOC(=O)c1cc2c(=O)n3ccccc3nc2n(CC2CCCO2)c1=NC(=O)c1ccccc1OCC (stereo not given) | nt | nt | nt | -7% | nt | 2%
Cn1c(N)c(C(=O)Nc2ccc3ccccc3c2)sc1=S | ? | 2.2µM* | ? | ? | 1.8µM* | ?
